In the test the target is Histone deacetylase 5 (Homo sapiens) (UniProt Q9UQL6). Briefly: inhibitors of recombinant human HDAC5 – biochemical, selectivity assay for E-cadherin restoration project, profiling panel (AID 651915).

Activity calls are given as the source filed them. How the calls were made is not given here.

Histone deacetylase 5 (Homo sapiens), sequence (Q9UQL6 whole entry, looked up): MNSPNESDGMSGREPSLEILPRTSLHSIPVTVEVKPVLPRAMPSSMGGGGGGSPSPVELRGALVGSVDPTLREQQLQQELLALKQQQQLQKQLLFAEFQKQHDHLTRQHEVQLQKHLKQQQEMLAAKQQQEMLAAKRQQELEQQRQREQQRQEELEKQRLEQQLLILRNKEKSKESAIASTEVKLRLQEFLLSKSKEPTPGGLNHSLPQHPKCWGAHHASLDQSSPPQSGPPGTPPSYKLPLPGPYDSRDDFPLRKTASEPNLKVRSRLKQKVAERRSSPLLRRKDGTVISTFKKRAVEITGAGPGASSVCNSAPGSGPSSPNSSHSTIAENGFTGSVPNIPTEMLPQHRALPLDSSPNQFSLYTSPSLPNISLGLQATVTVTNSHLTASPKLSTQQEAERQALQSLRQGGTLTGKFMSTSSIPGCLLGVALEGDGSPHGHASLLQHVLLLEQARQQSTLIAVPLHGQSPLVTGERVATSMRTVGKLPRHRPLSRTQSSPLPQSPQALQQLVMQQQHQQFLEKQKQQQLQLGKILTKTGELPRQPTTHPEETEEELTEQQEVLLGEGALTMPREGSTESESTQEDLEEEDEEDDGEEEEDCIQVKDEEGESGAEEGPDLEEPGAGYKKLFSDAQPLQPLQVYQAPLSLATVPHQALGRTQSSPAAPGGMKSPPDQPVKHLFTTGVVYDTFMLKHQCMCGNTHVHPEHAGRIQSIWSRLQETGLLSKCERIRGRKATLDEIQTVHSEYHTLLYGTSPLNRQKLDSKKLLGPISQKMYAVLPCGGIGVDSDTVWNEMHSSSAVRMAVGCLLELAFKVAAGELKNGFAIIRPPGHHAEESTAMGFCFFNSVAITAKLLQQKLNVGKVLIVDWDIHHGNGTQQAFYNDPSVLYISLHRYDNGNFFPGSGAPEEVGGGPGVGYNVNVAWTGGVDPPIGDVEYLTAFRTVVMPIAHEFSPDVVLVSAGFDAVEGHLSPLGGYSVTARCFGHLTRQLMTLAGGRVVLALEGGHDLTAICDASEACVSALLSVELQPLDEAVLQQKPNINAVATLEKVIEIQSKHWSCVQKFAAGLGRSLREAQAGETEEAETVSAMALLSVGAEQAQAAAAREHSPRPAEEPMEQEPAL

`O=C(NCCCNC(=O)c1ccc[nH]c1=O)c1cc(-c2ccccc2)on1`: the result was inactive.
